Test [1] can be described thus: qHTS Assay for Identification of Small Molecule Inducers of Hypoxia Response (AID 2120; active = well fitted curve in the direction sought with a large enough effect in the signal ratio, with a control signal flat, not every such curve was filed as active; the % refers to the signal ratio). In outline: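 HRE-bla ME-180 cells in Opti-MEM with 0.5% dialyzed FBS, pre-plated 4-5 h, then compound titration for 17 h at 37 degrees Celsius. CCF4 loaded 2.5 h at room temperature; 460/530 nm ratio gave %Activity and AC50 for induction.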
(qHTS replaces the single test concentration by a dilution series.)

Test [2] can be described thus: Cytometric Cell-Based qHTS for Inhibitors of the mTORC1 Signaling Pathway in MEF (Tsc2-/-, p53-/-) Cells (AID 2660).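 Note: percent of cells above a phospho-rpS6 to PI ratio cutoff in each well; series mostly up to about 38 µM.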 Put shortly: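 Percent of cells positive for normalized phospho-S6 staining is reported, with the cutoff set from rapamycin (7.5 nM) versus DMSO wells. Tsc2-/-, p53-/- MEFs received compound for 24 hrs.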
A short description of test [3]: High Content Imaging Cell-Based qHTS for Inhibitors of the mTORC1 Signaling Pathway in MEF (Tsc2-/-, p53-/-) Cells (AID 2666).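 Note: percent of cells scored positive for phospho-rpS6 Ser235/236 immunostaining by imaging.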 In outline: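 Read-out: % positive cells per well, with thresholds from highest- and lowest-signal wells, based on phospho-rpS6 (Ser235/236) intensity normalized to Hoechst nuclear stain. Cells: Tsc2-/-, p53-/- MEFs carrying empty vector; compound 24 hrs, 37 degree Celsius.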

The nature of test [4]: High Content Imaging Cell-Based qHTS for Inhibitors of the mTORC1 Signaling Pathway in MEF Cells (AID 2667). Note: potency is the fitted concentration of half-maximal effect. Put shortly:
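MEF (Tsc2-/-, p53-/-, WT Tsc2 re-expressed); cpd 24 h, 37 °C; PFA fix; Alexa-488 anti-p-rpS6 Ser235/236, PI, Hoechst; IN Cell imaging; Hoechst/Alexa-488 intensity ratio; % active cells, thresholds set from rapamycin and DMSO wells.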

The target in test [5] is Ubiquitin carboxyl-terminal hydrolase 2 (Homo sapiens) (UniProt O75604). The test is described as follows: qHTS Validation Assay for Inhibitors of Ubiquitin-specific Protease USP2a Using CHOP2 as the Reporter (AID 463106). Note: potency is the fitted concentration of half-maximal effect. In outline: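 USP2 core (10nM final) was preincubated with compound for 30min at RT in 20mM Tris-HCl pH 8.0, 2mM CaCl2, 2mM beta-mercaptoethanol, 0.05% CHAPS. Ub-CHOP2 and reporter substrate (25nM each) were added, and fluorescence (Ex 485/Em 531nm) was read after 60min.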

The target of test [6] is DNA polymerase III PolC-type (Bacillus subtilis (strain 168)) (UniProt P13267). Briefly: qHTS Validation Assay for the Inhibitors of DNA Replication in Gram-Positive Bacteria (AID 485295). Note: potency is the fitted concentration of half-maximal effect. Put shortly:
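Reconstituted B. subtilis Pol III holoenzyme (PolC, beta clamp, SSB, primase) preincubated with compound, then M13Gori single-stranded circular template with dNTPs/NTPs added; room temperature reaction. Stopped with EDTA/PicoGreen; dsDNA fluorescence read, EDTA as full-inhibition control.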

In test [7] the target is Tumor susceptibility gene 101 protein (Homo sapiens) (UniProt Q99816). Briefly: qHTS Validation Assay for Iinhibitors of HIV-1 Budding by Blocking the Interaction of PTAP/TSG101 (AID 485342; calls by dose curve). In outline:
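Tsg101 binding domain (10 uM) with FITC-labeled PTAP peptide (50 nM) in HEPES pH 7.5 buffer, 20 min at r.t. with compounds. Binding measured by fluorescence polarization.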

Test [8] addresses Beta-2 adrenergic receptor (Homo sapiens) (UniProt P07550). Briefly: qHTS validation assay of beta-arrestin-biased ligands of beta2-adrenergic receptor (AID 485366). In outline: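 Luminescence from a tTA-responsive luciferase, induced when recombinant beta-arrestin is recruited to recombinant beta2-AR, served as the agonism signal. Cells were exposed to compound for 18 hr at 37 degrees C; titrations spanned up to 46 microM.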

Test [9] deals with ATP-dependent 6-phosphofructokinase (Trypanosoma brucei brucei) (UniProt O15648). The test is described as follows: qHTS Validation Assay to Find Inhibitors of T. brucei phosphofructokinase (AID 485368). Note: potency is the fitted concentration of half-maximal effect. In outline:
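Activity was normalized between 1x (1.25 nM) PFK wells as no inhibition and enzyme-free wells as full inhibition, from luminescence after ADP-Glo detection of ADP made from 0.5 mM F6P and 0.1 mM ATP over 45 min.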

A short description of test [10]: qHTS Validation Assay to Find Inhibitors of Chronic Active B-Cell Receptor Signaling (AID 485345; active = well fitted curve in the direction sought with a large enough effect in the main read-out, with a control signal flat, not every such curve was filed as active). In outline:
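TMD8 ABC-DLBCL cells with dox-inducible green luciferase–IκBα fusion and red native luciferase; compounds 46 uM–3 nM, 4 h at 37C with doxycycline in 0.5% FBS IMDM. Green/red ratio normalized to basal and 10 uM MG-132.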

Test [11] has as its target ATP-dependent DNA helicase Q1 (Homo sapiens) (UniProt P46063). The test is described as follows: qHTS Validation Assay for Inhibitors of RecQ-Like Dna Helicase 1 (RECQ1) (AID 2353). Note: potency is the fitted concentration of half-maximal effect. In outline:
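50 nM RECQ1T1 preincubated 15 min with compound in Tris pH 8.0 buffer with MgCl2, DTT, Tween-20 and 2.5 ug/ml poly(dI-dC); started with 200 nM TAMRA/BHQ-2 forked duplex and 2 mM ATP. Unwinding read as fluorescence (525/598 nm), two reads 2 h apart.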

Test [12] has as its target RecQ-like DNA helicase BLM (Homo sapiens) (UniProt P54132). Briefly: qHTS Validation Assay for Inhibitors of Bloom's syndrome helicase (BLM) (AID 2364). Note: potency is the fitted concentration of half-maximal effect. Put shortly:
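BLM 50 nM in 25 mM Tris-HCl pH 8.0, 5 mM NaCl, 2 mM MgCl2, 1 mM DTT, 0.01% Tween-20, 2.5 ug/ml poly(dI-dC); 15 min cpd preinc, RT. Start: 200 nM forked DNA + 2 mM ATP (final). TAMRA read, 2 reads 2 h apart.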

The nature of test [13]: Cytometry Cell-Based qHTS for Inhibitors of the mTORC1 Signaling Pathway in MEF cells (AID 2668).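 Note: Tsc2-/- p53-/- mouse embryonic fibroblasts stably re-expressing wild-type Tsc2; percent cells positive for phospho-rpS6 Ser235/236 relative to propidium iodide stain; series mostly up to about 38 µM.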 In outline: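 MEFs (Tsc2-/-, p53-/- stably expressing WT Tsc2) treated 24 h at 37 degree Celsius, fixed, stained with Alexa-488 anti-phospho-rpS6 Ser235/236 and propidium iodide; Acumen laser scanning. Reported as % positive cells, phospho-S6 normalized to PI.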
A short description of test [14]: Validation screen for inhibitors of Lassa infection (AID 463096; calls by dose curve; note: potency is the fitted concentration of half-maximal effect).
The nature of test [15]: Validation screen for small molecules that induce DNA re-replication in MCF 10A normal breast cells (AID 463097). Note: nearly all actives have a fitted effect of over 60% in size. Put shortly:
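MCF 10A cells exposed to compound 48 hr at 37 C, 5% CO2, then Hoechst-stained 40 min. Laser-scanning imaging of nuclear DNA content (405 nm ex, 500-530 nm em); re-replication scored as rise in nuclei with elevated fluorescence intensity.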

Test [16] has as its target Ferritin light chain (Equus caballus) (UniProt P02791). The test is described as follows: qHTS Validation Assay for Identification of Novel General Anesthetics (AID 2323). Note: series mostly up to about 77 µM. In outline: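 Horse-spleen apoferritin (10 uM) in PBS with 50% saturated 1-aminoanthracene; compounds pin-transferred, 10 min at room temperature. Fluorescence read at 380/535 nm, normalized to free 1-AMA and 1-AMA/apoferritin values; four-parameter Hill fit.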

Records with an inconclusive call do not appear. Active and inactive are the calls of the source. Unless noted, calls come from the whole dose curve; as a rule, active = well fitted curve in the direction sought with a large enough effect; inconclusive = small, poorly fitted or top-dose-only effect, or another doubt; inactive = no such curve, though single readings can be large; an effect the other way counts as inactive or inconclusive.

Sequence of ATP-dependent 6-phosphofructokinase (Trypanosoma brucei brucei) (O15648 whole entry, looked up): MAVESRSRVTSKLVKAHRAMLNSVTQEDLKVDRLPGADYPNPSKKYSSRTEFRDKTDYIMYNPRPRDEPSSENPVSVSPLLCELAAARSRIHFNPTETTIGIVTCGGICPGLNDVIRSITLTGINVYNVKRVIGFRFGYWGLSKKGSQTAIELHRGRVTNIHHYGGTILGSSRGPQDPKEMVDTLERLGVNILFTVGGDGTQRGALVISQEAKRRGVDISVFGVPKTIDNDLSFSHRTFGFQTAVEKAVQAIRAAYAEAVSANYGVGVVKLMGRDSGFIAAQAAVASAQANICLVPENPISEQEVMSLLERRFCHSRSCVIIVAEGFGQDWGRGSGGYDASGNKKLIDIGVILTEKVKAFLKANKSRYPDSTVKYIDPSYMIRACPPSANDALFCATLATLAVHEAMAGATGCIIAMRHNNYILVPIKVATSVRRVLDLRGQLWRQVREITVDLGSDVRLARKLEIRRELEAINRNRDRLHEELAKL
Sequence of RecQ-like DNA helicase BLM (Homo sapiens) (P54132 whole entry, looked up): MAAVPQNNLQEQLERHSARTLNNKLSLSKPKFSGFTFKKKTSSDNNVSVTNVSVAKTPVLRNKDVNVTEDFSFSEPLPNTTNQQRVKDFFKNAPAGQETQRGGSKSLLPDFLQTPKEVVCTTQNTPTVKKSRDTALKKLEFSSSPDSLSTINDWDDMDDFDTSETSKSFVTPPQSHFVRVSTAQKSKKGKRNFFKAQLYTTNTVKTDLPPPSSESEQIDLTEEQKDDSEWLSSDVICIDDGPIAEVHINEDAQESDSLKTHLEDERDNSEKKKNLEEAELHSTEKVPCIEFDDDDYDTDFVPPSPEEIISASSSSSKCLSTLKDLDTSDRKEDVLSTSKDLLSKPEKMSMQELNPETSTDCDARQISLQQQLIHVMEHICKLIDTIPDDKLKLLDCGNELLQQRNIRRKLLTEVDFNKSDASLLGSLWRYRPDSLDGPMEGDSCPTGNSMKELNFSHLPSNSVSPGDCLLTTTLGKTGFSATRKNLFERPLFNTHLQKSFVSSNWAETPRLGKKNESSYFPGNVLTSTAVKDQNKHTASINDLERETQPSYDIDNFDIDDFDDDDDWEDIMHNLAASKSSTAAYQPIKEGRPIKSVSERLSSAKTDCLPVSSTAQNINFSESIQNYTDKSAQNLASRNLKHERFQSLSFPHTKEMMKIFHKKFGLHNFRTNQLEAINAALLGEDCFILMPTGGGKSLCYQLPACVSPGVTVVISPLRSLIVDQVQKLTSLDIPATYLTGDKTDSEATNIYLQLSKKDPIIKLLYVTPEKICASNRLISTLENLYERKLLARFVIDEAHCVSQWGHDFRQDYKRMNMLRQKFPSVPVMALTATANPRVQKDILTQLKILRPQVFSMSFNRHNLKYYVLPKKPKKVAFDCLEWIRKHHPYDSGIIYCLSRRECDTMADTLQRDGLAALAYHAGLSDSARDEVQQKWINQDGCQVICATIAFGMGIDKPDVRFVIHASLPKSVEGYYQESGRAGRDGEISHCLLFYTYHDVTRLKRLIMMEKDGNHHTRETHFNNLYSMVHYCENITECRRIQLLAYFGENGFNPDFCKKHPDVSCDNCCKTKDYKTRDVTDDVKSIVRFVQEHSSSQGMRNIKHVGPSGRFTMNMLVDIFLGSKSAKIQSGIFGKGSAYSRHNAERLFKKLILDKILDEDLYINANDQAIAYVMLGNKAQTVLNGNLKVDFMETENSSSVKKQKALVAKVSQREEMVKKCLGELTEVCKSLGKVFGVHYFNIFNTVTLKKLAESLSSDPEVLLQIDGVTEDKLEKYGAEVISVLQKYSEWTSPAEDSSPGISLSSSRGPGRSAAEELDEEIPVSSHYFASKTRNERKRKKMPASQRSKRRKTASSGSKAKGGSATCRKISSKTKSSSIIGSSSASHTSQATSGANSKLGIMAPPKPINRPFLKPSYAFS
Sequence of ATP-dependent DNA helicase Q1 (Homo sapiens) (P46063 whole entry, looked up): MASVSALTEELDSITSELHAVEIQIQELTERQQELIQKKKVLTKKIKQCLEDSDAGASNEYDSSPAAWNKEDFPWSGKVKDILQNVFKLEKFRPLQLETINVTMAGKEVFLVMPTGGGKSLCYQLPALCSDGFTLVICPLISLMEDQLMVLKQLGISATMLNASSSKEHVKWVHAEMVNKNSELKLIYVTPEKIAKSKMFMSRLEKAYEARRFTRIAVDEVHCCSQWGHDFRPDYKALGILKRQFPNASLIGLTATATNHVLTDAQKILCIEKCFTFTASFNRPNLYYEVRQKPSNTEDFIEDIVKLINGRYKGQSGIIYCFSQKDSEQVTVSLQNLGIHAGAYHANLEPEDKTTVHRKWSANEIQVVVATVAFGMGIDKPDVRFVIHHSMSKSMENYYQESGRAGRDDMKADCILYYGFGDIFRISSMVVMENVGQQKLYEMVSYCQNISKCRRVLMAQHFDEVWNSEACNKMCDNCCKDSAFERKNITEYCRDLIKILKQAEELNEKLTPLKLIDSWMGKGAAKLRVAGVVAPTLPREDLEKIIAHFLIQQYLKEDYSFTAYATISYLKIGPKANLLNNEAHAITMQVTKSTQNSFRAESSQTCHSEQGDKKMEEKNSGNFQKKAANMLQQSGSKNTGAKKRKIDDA
Sequence of Tumor susceptibility gene 101 protein (Homo sapiens) (Q99816 whole entry, looked up, the tested form may be a part): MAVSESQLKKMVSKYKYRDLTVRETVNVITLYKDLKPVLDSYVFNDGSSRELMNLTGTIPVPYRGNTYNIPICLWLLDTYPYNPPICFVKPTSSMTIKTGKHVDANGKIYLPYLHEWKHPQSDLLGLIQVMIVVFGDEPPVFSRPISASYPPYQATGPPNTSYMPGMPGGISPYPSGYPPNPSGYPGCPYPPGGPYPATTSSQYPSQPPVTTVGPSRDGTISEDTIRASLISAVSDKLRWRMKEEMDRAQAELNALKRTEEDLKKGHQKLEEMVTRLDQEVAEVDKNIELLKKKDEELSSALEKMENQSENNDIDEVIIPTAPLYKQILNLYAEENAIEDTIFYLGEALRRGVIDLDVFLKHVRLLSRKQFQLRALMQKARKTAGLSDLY
Sequence of Ubiquitin carboxyl-terminal hydrolase 2 (Homo sapiens) (O75604 whole entry, looked up): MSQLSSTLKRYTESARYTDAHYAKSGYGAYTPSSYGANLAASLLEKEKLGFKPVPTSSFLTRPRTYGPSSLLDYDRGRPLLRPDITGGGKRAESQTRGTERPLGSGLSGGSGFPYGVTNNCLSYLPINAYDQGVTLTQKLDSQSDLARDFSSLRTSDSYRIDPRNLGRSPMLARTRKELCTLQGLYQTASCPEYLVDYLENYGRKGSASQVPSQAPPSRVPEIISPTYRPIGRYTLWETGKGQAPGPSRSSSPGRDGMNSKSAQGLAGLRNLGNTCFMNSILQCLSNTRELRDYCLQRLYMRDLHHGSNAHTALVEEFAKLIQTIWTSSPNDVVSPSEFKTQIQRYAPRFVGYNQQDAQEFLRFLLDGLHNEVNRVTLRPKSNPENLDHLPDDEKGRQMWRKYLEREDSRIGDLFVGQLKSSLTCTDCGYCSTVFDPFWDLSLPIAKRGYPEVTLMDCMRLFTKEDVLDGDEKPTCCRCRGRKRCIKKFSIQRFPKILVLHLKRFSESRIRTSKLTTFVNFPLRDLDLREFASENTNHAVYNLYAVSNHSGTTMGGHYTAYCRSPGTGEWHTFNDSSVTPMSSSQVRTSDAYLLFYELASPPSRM
Sequence of Ferritin light chain (Equus caballus) (P02791 2-175 limits assumed): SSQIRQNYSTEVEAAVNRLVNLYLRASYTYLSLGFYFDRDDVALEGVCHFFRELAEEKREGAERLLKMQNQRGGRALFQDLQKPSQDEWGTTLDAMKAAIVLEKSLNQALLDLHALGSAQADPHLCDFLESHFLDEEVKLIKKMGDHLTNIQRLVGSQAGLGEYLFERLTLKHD
Sequence of Beta-2 adrenergic receptor (Homo sapiens) (P07550 whole entry, looked up): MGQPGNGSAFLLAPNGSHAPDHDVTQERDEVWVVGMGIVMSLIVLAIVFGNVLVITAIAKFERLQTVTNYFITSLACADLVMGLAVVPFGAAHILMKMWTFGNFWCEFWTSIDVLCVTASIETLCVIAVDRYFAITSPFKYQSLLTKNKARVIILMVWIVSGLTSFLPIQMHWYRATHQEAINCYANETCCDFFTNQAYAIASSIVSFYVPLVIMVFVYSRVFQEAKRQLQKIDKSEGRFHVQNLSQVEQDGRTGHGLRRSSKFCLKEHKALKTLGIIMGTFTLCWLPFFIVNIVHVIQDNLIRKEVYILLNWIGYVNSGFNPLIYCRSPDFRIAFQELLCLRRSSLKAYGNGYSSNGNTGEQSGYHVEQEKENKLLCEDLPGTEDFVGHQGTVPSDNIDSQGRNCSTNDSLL

As to `CCCCCCCCOC(=O)c1ccccc1C(=O)OCCCCCCCC`, in test [1], the outcome was inactive.

For the compound `CCCN1CCc2cccc3c2[C@H]1Cc1ccc(O)c(O)c1-3`, the Potency result in [2], in test [3], in test [4], in [5] and in [6] was “inactive” in each case. Also, the compound was classed as inactive in test [7] and in test [8]. In addition, the Potency in test [9] was 12 µM (active).

In the case of `C=CCN(C1=NCCN1)c1c(Cl)cccc1Cl`, the Potency result in test [2], in [4], in [5], in test [6], in test [10] and in [9] was “inactive” throughout. Also, the result in test [8] was inactive.

Turning to `N#C/C(=C/c1ccc(O)c(O)c1)C(N)=S`, the Potency result in test [2], in test [4], in test [5], in test [6] and in test [10] was “inactive” throughout. The result in [7] and in test [8] was inactive.

On to `CN(N=O)c1ccc(O)c(O)c1`, for which the Potency in test [11] was 1.12 µM (active); in [12], 6.31 µM (active); in test [5] it was 4.14 µM (active); in test [6] it was 23.8 µM (active). The Potency result in test [2], in [3], in test [4], in [13], in test [14] and in [15] was “inactive” throughout. Also, the Potency entry in test [10] is “inactive”. In test [8], the result was inactive.

For `C=CCN1CCc2cccc3c2[C@H]1Cc1ccc(O)c(O)c1-3`, the Potency result in test [3], in test [5] and in [6] was “inactive” throughout. The Potency in test [4] is 7.36 µM (active). For the same compound, the outcome in test [7] and in [8] was inactive.

Turning to `CN1CCc2cc(O)cc3c2[C@H]1Cc1ccc(O)c(O)c1-3`, the Potency entry in test [5], in test [6] and in [10] was “inactive” in each case. For the same compound, the outcome in test [7] and in test [8] was inactive.

For `C[C@H](N)Cc1cccc(C(F)(F)F)c1`, the Potency result in test [3], in test [4], in [13], in test [5], in test [6] and in test [10] was “inactive” throughout. Besides, the Potency result in test [9] was “inactive”. Besides, in test [7], the compound was classed as inactive.

For the compound `Oc1ccc2c3c1O[C@H]1c4[nH]c5ccccc5c4C[C@@]4(O)C(C2)N(CC2CC2)CCC314` (some centres not stated), the compound was called inactive in test [16], in test [7] and in test [8]. Besides, the Potency entry in test [11], in test [12], in [3], in [15], in test [5] and in test [6] was “inactive” throughout. Also, the Potency entry in test [9] was “inactive”. The Potency in test [14] was 11.2 µM (active).

As for `O=[N+]([O-])/C=C/c1ccc2c(c1)OCO2`, the Potency in test [4] was 2.07 µM (active). The Potency result in [5] and in test [6] was “inactive” throughout. Besides, the call in test [7] and in test [8] was inactive.

As to `O=C1CCO1`, the outcome in test [1] was inactive.

Consider `CCCN1CCc2cc(O)cc3c2[C@H]1Cc1ccc(O)c(O)c1-3`, for which the Potency entry in test [5] and in test [6] was “inactive” throughout. Moreover, the result in test [7] and in [8] was inactive. In addition, the Potency in test [9] was 3.01 µM (active).

On to `N[C@@H](Cn1ccc(=O)[nH]c1=O)C(=O)O`, for which the Potency entry in test [2], in [4], in test [13], in test [5], in [6] and in test [10] was “inactive” throughout. Besides, the Potency entry in [9] was “inactive”. For the same compound, the compound was called inactive in [7] and in test [8].

Take `CCCn1c(=O)c2[nH]c(C3CCCC3)nc2n(CCCOC(=O)c2ccc(S(=O)(=O)F)cc2)c1=O`: the Potency result in [11], in test [2], in test [3], in test [4], in [14] and in test [5] was “inactive” throughout. Further, in [6], the Potency entry is “inactive”. In addition, the compound was classed as inactive in test [7] and in test [8].

For the compound `COc1ccc2c(c1)C13CCCCC1C(C2)N(C)CC3` (configuration not stated), the outcome in test [16], in test [7] and in test [8] was inactive. The Potency result in test [11], in test [12], in test [2], in test [3], in [4] and in test [13] was “inactive” in each case. Besides, the Potency entry in test [14], in test [15], in test [5], in test [6] and in [10] was “inactive” throughout.

Regarding `c1ccc2c(N3CCNCC3)cccc2c1`, the compound was called inactive in test [16] and in [8]. Besides, the Potency result in test [11], in [12], in [2], in test [3], in [4] and in [14] was “inactive” each time. Further, the Potency result in test [15], in [5], in test [6] and in test [9] was “inactive” in each case.

For the compound `CC(C)[C@@]1(NC(=O)[C@@H]2C[C@@H]3c4cccc5[nH]cc(c45)C[C@H]3N(C)C2)O[C@@]2(O)[C@@H]3CCCN3C(=O)[C@H](Cc3ccccc3)N2C1=O`, the Potency entry in test [2], in [3], in test [4], in test [13], in test [5] and in test [6] was “inactive” throughout. Also, the Potency result in [10] and in test [9] was “inactive” each time. Moreover, the call in test [7] and in test [8] was inactive.

Consider `CCCN1CCC[C@@H](c2cccc(O)c2)C1`, for which the Potency result in [2], in [4], in test [13], in test [5], in [6] and in test [10] was “inactive” each time. In [9], the Potency result was “inactive”.

The record behind these values is PubChem BioAssay (NCATS).
